Experimental data as given in PubChem BioAssay (NCI).
The panel holds about 79,000 compounds, 15% with a hit somewhere; the sample as a whole holds those more often. Calls of active or inactive are those of the source. Cut-off read from the data, not from the text of the source: active = growth inhibition above about 70%; inactive = the rest.

assay: NCI Yeast Anticancer Drug Screen. Data for the rad50 strain (AID 155);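 note: 0% = growth of vehicle-only cultures of the same strain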; settings: S. cerevisiae rad50 strain growth inhibition; at 50.0 µM; hits give high values
How it was run: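 DNA repair mutant yeast, compound exposure, growth read-out; inhibition is taken relative to vehicle.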

SMILES	growth inhibition
Cc1oc2nc(N(C)C)nc(Cl)c2c1C	7.15% (inactive)
CCn1c2ccc([N+](=O)[O-])cc2c2c([N+](=O)[O-])c(NC=O)ccc21	12.2% (inactive)
O=C(Nc1ccc(S(=O)(=O)Nc2nccs2)cc1)c1cccnc1Nc1cccc(Cl)c1	36.6% (inactive)
COc1cc(CC(=O)O)ccc1O	11.8% (inactive)
O=C(Nc1ccc(I)cc1)c1ccc([N+](=O)[O-])cc1	2.3% (inactive)
CC1CN=C(N(C(=O)Nc2ccc(F)c(Cl)c2)c2ccccc2)S1 (stereo not given)	-1.55% (inactive)
Cc1cc(CC(N)C(=O)O)ccc1O (stereo not given)	-0.65% (inactive)
Cc1cccc(NC(=S)NC2CCCCC2)c1	2.75% (inactive)
Cc1cccc2c1C1C(CC2=O)C(=O)c2ccccc2C1C (stereo not given)	7% (inactive)
Nc1ccc2c(c1)Cc1cc(O)ccc1-2	19.1% (inactive)
CCCCS(=O)(=O)N(CCC)CCC	9.55% (inactive)
Cc1cc(C)c(C2CNCc3cc4c(cc32)CNCC4c2c(C)cc(C)cc2C)c(C)c1 (stereo not given)	-16.3% (inactive)
N#Cc1nc(C(O)c2ccccc2)oc1N (stereo not given)	-6.75% (inactive)
C/C=C/c1ccc(OC(C)C(=O)c2ccc3c(c2)OCO3)c(OC)c1 (stereo not given)	-12.4% (inactive)
NC1=Nc2ncccc2C(=O)NN1	-17.4% (inactive)
CC1CC(=O)CC[C@@H]1OCc1ccccc1 (stereo not given in full)	5.95% (inactive)
COC(=O)C1=C(C(=O)OC)C23CC4CCC2(C(=O)C1O3)C4(C)C (stereo not given)	36.4% (inactive)
COc1ccc2ccc3cccnc3c2n1	45.2% (inactive)
Cc1cccc(-c2cc(=O)c3c(C)cc(C)nc3[nH]2)c1	-2.1% (inactive)
C1CCCN(NC2=NCCO2)CC1	18.8% (inactive)

SMILES	growth inhibition
O=C(OC1CC2CCC1C2)c1cc([N+](=O)[O-])cc([N+](=O)[O-])c1 (stereo not given)	8.55% (inactive)
CC(=O)OC(c1ccccc1)C1(c2ccccc2)OCCO1 (stereo not given)	-9.2% (inactive)
CC1C=CCCC1COC(=O)C(=O)OCC1CC=CCC1C (stereo not given)	32.7% (inactive)
CCOC(=O)C/C(C)=N\NC(N)=O	38.2% (inactive)
OC1(c2ccc(F)cc2)CCNCC1	21.5% (inactive)
COc1ccc(C2OC3=C(Nc4ccc([N+](=O)[O-])cc4N3)C2=O)cc1OC (stereo not given)	-9.75% (inactive)
COC(=O)C1(CCCCCBr)CCCCCCCCCCC1=O (stereo not given)	-8.6% (inactive)
Cc1ccc(S(=O)(=O)NC(C)C(=O)O)cc1 (stereo not given)	-1.5% (inactive)
CCNc1cc2oc(=O)cc(C)c2cc1C	-30.7% (inactive)
CCN(CC)C(C)(C)C(=O)/C=C/c1ccc(OC)cc1	-11.6% (inactive)
CC(=Nc1ccccc1)NO	1.9% (inactive)
CN(C)c1ccc(C2(c3ccc(N(C)C)cc3)NNC(=O)c3ccccc32)cc1	17.2% (inactive)
O=C1NC(Cc2ccc(O)cc2)C(=O)N1c1ccccc1O (stereo not given)	2.5% (inactive)
COC(C)CCOC(=O)c1ccccc1 (stereo not given)	-33% (inactive)
Cc1nc(-n2nc(-c3ccccc3)cc2-c2ccccc2)sc1C(=O)/C=C/c1ccc(Cl)c(Cl)c1	53.2% (inactive)
O=C(O)C12CC3(C(=O)O)CC(C(=O)O)(CC(C(=O)O)(C1)C3=O)C2=O	-11.3% (inactive)
CCC(SC(CC)(CC(C)C)C(N)=O)C(N)=O (stereo not given)	4.1% (inactive)
O=C(NN=C1CCCCC1)c1ccccc1	-6% (inactive)
Nc1ccc2c(c1)C(=O)N(OS(=O)(=O)c1ccccc1)C2=O	55% (inactive)
NC(=S)n1nc(-c2ccccc2)c(N=Nc2ccccc2[N+](=O)[O-])c1-c1ccccc1	13.2% (inactive)

assay: NCI Yeast Anticancer Drug Screen. Data for the mec2-1 strain (AID 157); settings: S. cerevisiae mec2-1 strain, at 50.0 µM, hits give high values
How it was run: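 Test agents were screened against the mec2-1 yeast strain, with defined DNA repair or cell cycle alteration. Growth was scored as inhibition against vehicle-only controls.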

SMILES	growth inhibition
Cc1oc2nc(N(C)C)nc(Cl)c2c1C	5.8% (inactive)
CCn1c2ccc([N+](=O)[O-])cc2c2c([N+](=O)[O-])c(NC=O)ccc21	15.2% (inactive)
O=C(Nc1ccc(S(=O)(=O)Nc2nccs2)cc1)c1cccnc1Nc1cccc(Cl)c1	8.5% (inactive)
COc1cc(CC(=O)O)ccc1O	-21.3% (inactive)
O=C(Nc1ccc(I)cc1)c1ccc([N+](=O)[O-])cc1	-11.1% (inactive)
CC1CN=C(N(C(=O)Nc2ccc(F)c(Cl)c2)c2ccccc2)S1 (stereo not given)	14.3% (inactive)
Cc1cc(CC(N)C(=O)O)ccc1O (stereo not given)	7.05% (inactive)
Cc1cccc(NC(=S)NC2CCCCC2)c1	11.7% (inactive)
Cc1cccc2c1C1C(CC2=O)C(=O)c2ccccc2C1C (stereo not given)	-17.8% (inactive)
Nc1ccc2c(c1)Cc1cc(O)ccc1-2	-8.75% (inactive)
CCCCS(=O)(=O)N(CCC)CCC	-13.6% (inactive)
Cc1cc(C)c(C2CNCc3cc4c(cc32)CNCC4c2c(C)cc(C)cc2C)c(C)c1 (stereo not given)	-32.8% (inactive)
N#Cc1nc(C(O)c2ccccc2)oc1N (stereo not given)	16.4% (inactive)
C/C=C/c1ccc(OC(C)C(=O)c2ccc3c(c2)OCO3)c(OC)c1 (stereo not given)	-28.9% (inactive)
NC1=Nc2ncccc2C(=O)NN1	19.5% (inactive)
CC1CC(=O)CC[C@@H]1OCc1ccccc1 (stereo not given in full)	-17.4% (inactive)
COC(=O)C1=C(C(=O)OC)C23CC4CCC2(C(=O)C1O3)C4(C)C (stereo not given)	18% (inactive)
COc1ccc2ccc3cccnc3c2n1	22.1% (inactive)
Cc1cccc(-c2cc(=O)c3c(C)cc(C)nc3[nH]2)c1	2.7% (inactive)
C1CCCN(NC2=NCCO2)CC1	4.8% (inactive)

SMILES	growth inhibition
O=C(OC1CC2CCC1C2)c1cc([N+](=O)[O-])cc([N+](=O)[O-])c1 (stereo not given)	-1.4% (inactive)
CC(=O)OC(c1ccccc1)C1(c2ccccc2)OCCO1 (stereo not given)	7.5% (inactive)
CC1C=CCCC1COC(=O)C(=O)OCC1CC=CCC1C (stereo not given)	0.15% (inactive)
CCOC(=O)C/C(C)=N\NC(N)=O	42.5% (inactive)
OC1(c2ccc(F)cc2)CCNCC1	-7.55% (inactive)
COc1ccc(C2OC3=C(Nc4ccc([N+](=O)[O-])cc4N3)C2=O)cc1OC (stereo not given)	-24.2% (inactive)
COC(=O)C1(CCCCCBr)CCCCCCCCCCC1=O (stereo not given)	-15.4% (inactive)
Cc1ccc(S(=O)(=O)NC(C)C(=O)O)cc1 (stereo not given)	-6.65% (inactive)
CCNc1cc2oc(=O)cc(C)c2cc1C	-22.5% (inactive)
CCN(CC)C(C)(C)C(=O)/C=C/c1ccc(OC)cc1	-15.2% (inactive)
CC(=Nc1ccccc1)NO	14% (inactive)
CN(C)c1ccc(C2(c3ccc(N(C)C)cc3)NNC(=O)c3ccccc32)cc1	7.95% (inactive)
O=C1NC(Cc2ccc(O)cc2)C(=O)N1c1ccccc1O (stereo not given)	0.95% (inactive)
COC(C)CCOC(=O)c1ccccc1 (stereo not given)	-17.6% (inactive)
Cc1nc(-n2nc(-c3ccccc3)cc2-c2ccccc2)sc1C(=O)/C=C/c1ccc(Cl)c(Cl)c1	4.55% (inactive)
O=C(O)C12CC3(C(=O)O)CC(C(=O)O)(CC(C(=O)O)(C1)C3=O)C2=O	13.4% (inactive)
CCC(SC(CC)(CC(C)C)C(N)=O)C(N)=O (stereo not given)	-5.65% (inactive)
O=C(NN=C1CCCCC1)c1ccccc1	-10.1% (inactive)
Nc1ccc2c(c1)C(=O)N(OS(=O)(=O)c1ccccc1)C2=O	39% (inactive)
NC(=S)n1nc(-c2ccccc2)c(N=Nc2ccccc2[N+](=O)[O-])c1-c1ccccc1	2.5% (inactive)
